Source: PubChem (Broad Institute)
C diff HTS – blocks growth of Clostridium difficile; AID 1259249; growth activity, negative = inhibition, % at 16 µg/mL (by protocol); actives 0.25% (n = 86,000); Clostridium difficile clinical isolate growth, OD600, 24 h; stronger effect = lower value;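 active = mean growth activity at or below -80% and every replicate also at or below -80%; inconclusive = mean at or below -80% but some replicate above -80%; inactive = mean growth activity above -80%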;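 note: 0% = DMSO wells and -100% = levofloxacin 16 µg/mL wells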
Pf Dd2 growth – blocks growth of Plasmodium falciparum Dd2 parasites | P. falciparum Dd2 growth, SYBR Green, 72 h; stronger effect = lower value | activity change, % at 10 µM | actives 2.3% (n = 94,000); in the data active = activity change below about -80%; inconclusive = no clear call, values can overlap the other calls
T cruzi growth-1 – blocks T. cruzi growth in NIH3T3 culture; T. cruzi beta-gal in NIH3T3, GalScreen luminescence, 90 h; inhibition, % at 8.34 µM; actives 5.9% (n = 77,000); AID 624255;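 active = mean inhibition above about 93%, with at least 55% of replicates each passing it, limit read from the data, passing the limit was not always enough; inconclusive = only one of those two conditions holds; inactive = neither condition holds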
T cruzi growth-2 – inhibitors of T. cruzi proliferation; shares compounds with T cruzi growth-1; T. cruzi beta-gal in NIH3T3, GalScreen luminescence, 90 h; inhibition, % at 8.35 µM; actives 72% (n = 5,600); AID 651739;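 active = mean replicate inhibition above about 95% and at least 55% of replicates individually reaching it, limit read from the data; inconclusive = only one of the two criteria is met; inactive = neither criterion is met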
T cruzi growth-3 – inhibitors of T. cruzi proliferation; shares compounds with T cruzi growth-1; actives 21% (n = 5,600); T. cruzi beta-gal in NIH3T3, GalScreen luminescence, 90 h; inhibition, % at 2.09 µM; AID 651740;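 active = mean inhibition above about 95%, with at least 55% of replicates also reaching it, limit read from the data; inconclusive = meets just one of the two conditions; inactive = meets neither condition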;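 note: plate controls were neutral control median for no effect and positive control median for full effect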
3T3 cytotox – cytotoxicity in mouse NIH/3T3 fibroblasts. shares compounds with T cruzi growth-1. NIH/3T3 viability, CellTiter-Glo ATP luminescence, 90 h. cytotoxicity (signal decrease), % at 8.35 µM. actives 14% (n = 5,600). AID 651742;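 active = mean signal decrease across replicates above about 35% based on untreated-well scatter, with enough replicates individually passing, limit read from the data; inconclusive = no rule stated though some were filed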;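 note: 0% = median of neutral control wells and 100% = median of positive control wells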
3T3 cytotox 2 – cytotoxicity in mouse NIH/3T3 fibroblasts; shares compounds with T cruzi growth-1; NIH/3T3 viability, CellTiter-Glo ATP luminescence, 90 h; inhibition, % at 24.9 µM; actives 56% (n = 5,600);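 active = mean loss of cell viability signal at or above a set limit, and enough replicates individually reaching it; inconclusive = meets only the mean limit or only the replicate share; inactive = meets neither condition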;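 note: 0% = median of neutral control wells and 100% = median of positive control wells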
* marks the source's active call; other numbers are inactive results; ? = inconclusive; / = no result given. A selection: hits, their analogues and other compounds. The true share with any hit is near 6.7%.

SMILES	C diff HTS	Pf Dd2 growth	T cruzi growth-1	T cruzi growth-2	T cruzi growth-3	3T3 cytotox	3T3 cytotox 2
C[C@H](NC(=O)[C@@H]1N[C@@H]2c3ccc(C4=CCCC4)c(=O)n3C[C@@H]2[C@H]1CO)c1ccccc1	-2	/	97*	40	-37	1	-10
COc1ccccc1NC(=O)N1CC(=O)N2[C@H](CO)[C@@H](c3ccc(C#CC(C)C)cc3)[C@H]2C1	-6	1	/	/	/	/	/
COCC#Cc1ccc([C@H]2[C@@H](CO)N3C(=O)CN(C(=O)c4cccnc4)C[C@H]23)cc1	31	-14	/	/	/	/	/
C[C@@H]1CN([C@H](C)CO)S(=O)(=O)c2ccc(C3=CCCC3)cc2O[C@H]1CN(C)C(=O)Cc1ccncc1	0	-19	73	/	/	/	/
C[C@@H]1CN([C@@H](C)CO)S(=O)(=O)c2ccc(C3=CCCC3)cc2O[C@H]1CN(C)Cc1ccccc1	8	-56	80	/	/	/	/
C[C@@H]1CN([C@@H](C)CO)S(=O)(=O)c2ccc(C#Cc3ccccn3)cc2O[C@@H]1CN(C)C	-1	22	/	/	/	/	/
CCCC(=O)Nc1ccc2c(c1)OC[C@H](C)NC[C@@H](C)[C@@H](OC)CN(C)C2=O	/	3	17	/	/	/	/
COc1ccc(CN(C)C[C@@H]2Oc3ccc(NC(=O)Nc4ccc(OC)cc4)cc3C(=O)N([C@H](C)CO)C[C@@H]2C)cc1	5	26	14	/	/	/	/
C[C@@H]1CCCCO[C@@H](CN(C)S(=O)(=O)c2ccc(Cl)cc2)[C@H](C)CN([C@@H](C)CO)C(=O)c2cc(NS(=O)(=O)c3cn(C)cn3)ccc2O1	-1	-21	29	/	/	/	/
O=C(Nc1ccccc1F)N1CC(=O)N2[C@H](C1)[C@H](c1ccc(C#CC3CC3)cc1)[C@@H]2CO	6	7	/	/	/	/	/
CN(C)C(=O)c1cccc(-c2ccc3c(c2)[C@H]2[C@H](CCN2C(=O)c2cccc(F)c2)[C@@H](CO)N3C)c1	-9	-13	99*	103*	41	5	8
N#C[C@@H]1[C@@H](c2ccc(C#Cc3ccccc3F)cc2)[C@@H](CO)N1C(=O)C1CC1	0	-5	78	/	/	/	/
C[C@@H]1CN([C@H](C)CO)C(=O)c2cc(NC(=O)Nc3ccc(C(F)(F)F)cc3)ccc2O[C@@H]1CN(C)S(=O)(=O)c1cn(C)cn1	/	-7	12	/	/	/	/
Cc1noc(C)c1NC(=O)N(C)C[C@H]1Oc2ncc(C#CC(C)C)cc2C(=O)N([C@H](C)CO)C[C@@H]1C	7	-17	9	/	/	/	/
COc1ccc2c3c([nH]c2c1)[C@H](CO)N(Cc1cccnc1)CC31CN(C(=O)CN(C)C)C1	-10	7	/	/	/	/	/
C[C@@H]1CN([C@H](C)CO)C(=O)c2cccc(NC(=O)Nc3ccc(C(F)(F)F)cc3)c2O[C@@H]1CN(C)Cc1ccc(-c2ccccc2)cc1	8	-38	?	110*	74	14	103*
CO[C@H]1CN(C)C(=O)c2cc(NC(=O)C3CCOCC3)ccc2OC[C@H](C)N(C(C)=O)C[C@@H]1C	/	-49	-25	/	/	/	/
Cc1ccccc1S(=O)(=O)N1CC(=O)N2[C@H](CO)[C@H](c3ccc(C#Cc4ccccc4)cc3)[C@H]2C1	0	-41	/	/	/	/	/
C[C@H]1CCCCO[C@@H](CN(C)C(=O)C2CCCCC2)[C@@H](C)CN([C@@H](C)CO)C(=O)c2cc(NC(=O)Nc3ccc(F)cc3)ccc2O1	-4	-85*	?	111*	24	-7	7
Cc1noc(C)c1NC(=O)N[C@@H]1C=C[C@@H](CC(=O)Nc2ccc(-c3ccccc3)cc2)O[C@H]1CO	/	1	0	/	/	/	/
C[C@H](CO)N1C[C@H](C)[C@H](CN(C)C(=O)Nc2ccc(C(F)(F)F)cc2)OCCCC[C@H](C)Oc2ccc(N(C)C)cc2C1=O	-2	-65	101*	106*	78	-4	39*
COCC#Cc1ccc([C@H]2[C@H](CO)N3CCCCN(Cc4cccnc4)C[C@@H]23)cc1	1	6	102*	101*	86	13	5
O=C(C[C@@H]1C=C[C@H](NC(=O)c2ccncc2)[C@@H](CO)O1)Nc1ccc(-c2ccccc2)cc1	-3	-10	29	/	/	/	/
C[C@@H]1CCCCO[C@H](CN(C)C(=O)NC2CCCCC2)[C@@H](C)CN([C@H](C)CO)C(=O)c2cc(NC(=O)Nc3ccc(C(F)(F)F)cc3)ccc2O1	4	-6	92	/	/	/	/
C[C@H](CO)N1C[C@H](C)[C@H](CN(C)S(=O)(=O)c2ccc(F)cc2)Oc2cc(C#Cc3ccc(F)cc3)ccc2S1(=O)=O	9	-72	111*	100*	106*	5	17
SMILES	C diff HTS	Pf Dd2 growth	T cruzi growth-1	T cruzi growth-2	T cruzi growth-3	3T3 cytotox	3T3 cytotox 2
O=C(c1cnccn1)N1CC(=O)N2[C@H](CO)[C@@H](c3ccc(C#CCc4ccccc4)cc3)[C@@H]2C1	-13	-72	/	/	/	/	/
COc1ccc(-c2ccccc2[C@@H]2[C@@H](C#N)N(C(=O)NC3CCCCC3)[C@H]2CO)cc1	16	-6	/	/	/	/	/
COc1ccc2c3c([nH]c2c1)[C@H](CO)N(C)CC31CCN(C(=O)c2ccccn2)CC1	5	18	/	/	/	/	/
CCC(=O)N1CCCCN2[C@H](CO)[C@H](c3ccc(-c4cccnc4)cc3)[C@H]2C1	2	-69	114*	37	24	-3	9
O=C(c1cccc(F)c1)N1CC(=O)N2[C@H](CO)[C@H](c3ccc(-c4ccccc4F)cc3)[C@H]2C1	-13	-33	/	/	/	/	/
C[C@H](CO)N1C[C@H](C)[C@@H](CN(C)Cc2ccc3c(c2)OCO3)Oc2ccc(NC(=O)Cc3cn(C)c4ccccc34)cc2C1=O	1	-44	/	/	/	/	/
C[C@H](CO)N1C[C@H](C)[C@H](CN(C)Cc2ccccc2)Oc2ncc(C#CC3(O)CCCC3)cc2C1=O	-1	-4	102*	46	42	10	19
Cc1cc(C(=O)Nc2cccc3c2O[C@@H](CN(C)C(=O)Nc2c(C)noc2C)[C@H](C)CN([C@H](C)CO)C3=O)n(C)n1	/	66	-20	/	/	/	/
Cc1cccc(NC(=O)Nc2ccc3c(c2)C(=O)N(C)[C@H]2CC[C@H](CC(=O)O)O[C@@H]2CO3)c1	5	2	-19	/	/	/	/
